Source: the supplement of paper PMC6555819

Assays:
Test in all cases: PBM binding z-score (relative to random genomic background probes); higher = stronger binding; sequences stand for … in GC…GCGATTGACAGCGTAGAATGAAGG
[1] = system: FXR:RXRa (NR concentration 270 nM, RXRa partner concentration 90 nM)
In short: (§1)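 Binding z-scores were set against random background probes. The data came from custom Agilent 4×180K protein-binding microarrays carrying double-stranded probes with 34-nt variable regions, incubated 1 h with ligand-free nuclear receptor dimers. Partner-specific antibodies detected binding, and scanned fluorescence was regression-normalized.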

[2] = system: LXRa:RXRa (NR concentration 270 nM, RXRa partner concentration 90 nM)
In short: as §1

[3] = system: LXRa homodimer (NR concentration 270 nM)
In short: as §1

[4] = system: LXRb:RXRa (NR concentration 270 nM, RXRa partner concentration 90 nM)
In short: as §1

[5] = system: LXRb homodimer (NR concentration 270 nM)
In short: as §1

[6] = system: PPARa:RXRa (NR concentration 270 nM, RXRa partner concentration 90 nM)
In short: as §1

[7] = system: PPARg:RXRa (NR concentration 180 nM, RXRa partner concentration 90 nM)
In short: as §1

[8] = system: PPARg:RXRa 270nM:90nM, anti-RXR (NR concentration 270 nM, RXRa partner concentration 90 nM)
In short: as §1

[9] = system: PPARg:RXRa 30nM:10nM, anti-RXR (NR concentration 30 nM, RXRa partner concentration 10 nM)
In short: as §1

[10] = system: PPARg:RXRa 90nM:30nM, anti-RXR (NR concentration 90 nM, RXRa partner concentration 30 nM)
In short: as §1

Row | Sequence | PBM binding z-score [1] | PBM binding z-score [2] | PBM binding z-score [3] | PBM binding z-score [4] | PBM binding z-score [5] | PBM binding z-score [6] | PBM binding z-score [7] | PBM binding z-score [8] | PBM binding z-score [9] | PBM binding z-score [10]
1 | TTACCAAGGTGAGCTGAGGTCGTTGTTCCAACTC | 1.49 | 1.3 | -0.412 | 0.784 | -1.32 | 1.75 | -0.301 | 1.01 | -0.393 | 0.445
2 | ATATGTAGGTTATCGGGTGATTCAGTTTGCGCAT | 0.87 | 1.16 | 0.949 | 1.33 | 0.879 | 3.39 | 5.08 | 5.04 | 2.59 | 4.28
3 | TGAATGAGGTTATCAGATCAGGGAACGTTGCAAA | 1.75 | 1.5 | -0.39 | 1.18 | -0.266 | 3.2 | 1.74 | 2.18 | 0.777 | 1.28
4 | AGTCAAAGTTCAGGACGAGGTATCGTAAAGCACG | 3.59 | 3.83 | 1.22 | 1.59 | -0.0231 | 2.98 | 3.89 | 4.58 | 1.74 | 3.93
5 | AATCCAGGGTCACTAGGCCAGAGTAGGTACGAAT | 5.69 | 4.8 | 0.376 | 3.92 | 0.621 | 5.78 | 7.8 | 6.61 | 3.93 | 5.73
6 | CCTTACGGGTCACTCACAGGTTATAGCATTTGGA | 4.95 | 4.32 | 0.653 | 3.67 | 0.243 | 5.1 | 4.15 | 3.82 | 1.29 | 2.78
7 | CCTCGGAGGACAACAGGAGGTCAGAGCGGCCAGA | 1.36 | 2.25 | 2.24 | 1.42 | -0.43 | 2.09 | 0.411 | 0.182 | -0.715 | -0.31
8 | AGTCAAAGTTCAGGACCAGGTAACGTAAAGCACG | 4.33 | 3.63 | 1.19 | 1.72 | 0.134 | 3.32 | 4.94 | 4.9 | 2.16 | 4.19
9 | TCTTGTAGATCAAGCAGGTTAAGAGAGCCTGAGT | 0.126 | 0.03 | -0.729 | 0.145 | -0.665 | 0.53 | -0.372 | 0.87 | 2.06 | 1.55
10 | TCTATTAGTTGATTAGGGCTACCGAAACAGCGGA | 0.263 | 0.345 | -0.0589 | 0.351 | 0.304 | 0.505 | 0.0193 | 2.26 | 3.84 | 2.98
11 | CCTTACGGGTCACGAGATTATAGCACGACGAGCG | 6.02 | 4.05 | 0.0796 | 3.37 | 0.00532 | 5.42 | 6.21 | 5.93 | 2.99 | 4.95
12 | AGAAAGAGGGCACGCTGAGTTGATAGCAGAGTAG | 1.1 | 1.24 | -0.317 | 0.624 | -0.685 | 2.59 | 1.83 | 1.95 | 0.315 | 1.09
13 | CCGAATGGGGCAGAAAGGTTACCATACCATCCGG | 0.445 | 0.679 | 0.189 | 0.904 | -0.832 | 2.53 | 2.67 | 4.16 | 2.22 | 3.95
14 | GCAGACAGGTGAAACGCAGGTAACCCAGGGTGGC | -0.174 | -0.00229 | -0.737 | -0.377 | -1.23 | 0.855 | 0.586 | -0.135 | -0.728 | -0.633
15 | ACATGTAGGTTAAGGGTCATTCAGGTTGGTTCGC | 5.47 | 4.89 | 3.12 | 4.5 | 1.95 | 6.02 | 11.1 | 9.37 | 8.78 | 11
16 | TCTTGTAGATCAACAGGAGGTTACGAAAGATCGA | 0.309 | 1.28 | 0.0638 | 0.991 | -0.0897 | 1.55 | 0.26 | 1.65 | 2.53 | 1.91
17 | ACTGTTAGTTGAGACGAGGGCAACCGATAGGTTG | 0.919 | 0.0939 | -0.0594 | 0.0493 | 0.747 | 0.275 | 0.412 | -0.13 | -0.0644 | 0.0713
18 | CCTATTAGTTGACCATAAAGGCAACCGAAGCTCG | 0.384 | 0.566 | 0.992 | 0.76 | 0.816 | -0.0568 | 0.377 | 0.275 | 0.147 | 0.00767
19 | AGAATGAGGTTAAGATCTGGGAAACAGAATACAT | 1.95 | 1.82 | -0.135 | 1.51 | -0.0689 | 3.64 | 2.13 | 2.39 | 0.969 | 1.84
